p53 PUMA act – mutant p53 pathway reactivation; SW480 PUMA-promoter luciferase; activation, % at 9.98 µM; hit rate 1.5% among 28,000; AID 624151; in the data active = activation above about 52%; inconclusive = no clear call, values can overlap the other calls
ID4 binder – binds human ID4 protein on microarray; P47928; calls only; hit rate 1.2% among 31,000; small molecule microarray, Flag-ID4 binding, fluorescence F/B; call rule not given here;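 note: a binder raises fluorescence above local background on the spot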
Target sequence (P47928 whole entry, looked up): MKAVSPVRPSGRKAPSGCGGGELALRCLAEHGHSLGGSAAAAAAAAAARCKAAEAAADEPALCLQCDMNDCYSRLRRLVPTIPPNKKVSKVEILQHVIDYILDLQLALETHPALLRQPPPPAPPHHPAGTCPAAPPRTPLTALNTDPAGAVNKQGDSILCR
A number is an active result; - = inactive; ? = inconclusive; . = not tested or not shown; + = active, no number. Compounds with a hit are over-represented: about 2.2% of the library has one in this group of screens.

SMILES | p53 PUMA act | ID4 binder
Cc1noc(C)c1NC(=O)N(C)C[C@H]1Oc2ccc(NC(=O)Nc3ccc4c(c3)OCO4)cc2C(=O)N([C@@H](C)CO)C[C@@H]1C | - | -
CCOC(=O)c1ccc(COc2ccc(-c3cnc4ccccc4n3)cc2)o1 | 129.9 | -
C[C@H](CO)N1C[C@H](C)[C@@H](CN(C)Cc2ccc3c(c2)OCO3)Oc2cc(-c3cccc(C(=O)N(C)C)c3)ccc2S1(=O)=O | - | .
Cc1ccc2cc(S(=O)(=O)NCCC(=O)O)ccc2c1 | - | +
Clc1ccc2nc(SCc3csc(Nc4ccccc4)n3)oc2c1 | - | -
CCOC(=O)c1c(NC(=O)CSc2ncn[nH]2)sc2c1CCCC2 | - | -
Cc1cc(=O)[nH]c(SCCOc2cccc(Oc3ccccc3)c2)n1 | - | -
O=C(C[C@@H]1CC[C@@H](NC(=O)c2ccc(F)cc2)[C@H](CO)O1)NCCc1ccccc1 | . | -
O=c1c2ccccc2nc(-c2ccc(Cl)cc2Cl)n1CCCOc1ccccc1[N+](=O)[O-] | - | -
C[C@@H]1CN([C@H](C)CO)C(=O)c2cccc(NS(C)(=O)=O)c2O[C@@H]1CN(C)C(=O)NC1CCCCC1 | - | -
C[C@@H]1CN([C@@H](C)CO)C(=O)c2ccccc2-c2ccccc2CO[C@@H]1CN(C)S(=O)(=O)c1ccccc1C#N | - | -
COc1ccc(-c2coc3cc(OC(C)=O)cc(OC(C)=O)c3c2=O)cc1 | 130 | .
O=C(COc1ccc([N+](=O)[O-])cc1)Nc1cc(Cl)ccc1O | - | -
COc1ccc(N2C(=O)CC(SCC(=O)Nc3c(C)cccc3C)C2=O)cc1 (stereo not given) | - | +
O=C(N[C@H]1CC[C@@H](CC(=O)N2CCN(c3ccccc3)CC2)O[C@H]1CO)c1ccncc1 | . | -
O=C(O)c1ccc(CSc2n[nH]c(-c3ccco3)n2)cc1 | - | +
Cc1ccc(C(C)C)c(O)c1C(=O)O | - | -
C/C=C/c1ccc2c(c1)O[C@H](CN(C)S(=O)(=O)c1ccc(F)cc1)[C@H](C)CN([C@H](C)CO)S2(=O)=O | - | -
Cc1ccc2oc(-c3cccc(NC(=O)COc4ccc5ccccc5c4)c3)nc2c1 | 81.6 | -
CCC(=O)N(C)C[C@@H]1Oc2cc(-c3cccc(OC)c3)ccc2S(=O)(=O)N([C@@H](C)CO)C[C@@H]1C | - | +
O=S(=O)(N[C@@H]1CCCN(Cc2ccc(OCCO)cc2)C1)c1cccc2cccnc12 | . | +
O=C(NC(=S)NCc1cccnc1)c1ccc(-c2cccc([N+](=O)[O-])c2)o1 | - | -
Cc1ccc(S(=O)(=O)NC2CCN(Cc3ccc(OCCO)cc3)CC2)cc1 | . | +
CC(C)(OC(=O)c1ccccc1)[C@@H]1Cc2cc3ccc(=O)oc3cc2O1 | - | -
C[C@@H]1CN([C@@H](C)CO)C(=O)Cc2cc(NC(=O)CCCN(C)C)ccc2O[C@@H]1CN(C)C | - | -
SMILES | p53 PUMA act | ID4 binder
COC(=O)CCCCCCC(=O)Nc1ccc(C2OC(CN(C)Cc3ccccc3)CC(c3ccccc3)O2)cc1 (stereo not given) | . | -
CCN(CC(=O)Nc1ccc(Br)cc1)S(=O)(=O)c1ccc(C)cc1 | - | -
Cc1nnc(SCC(=O)c2ccc3c(c2)OCCO3)s1 | 89.1 | -
Cn1c(=O)c2c(nc(N3CCOCC3)n2CCCN)n(C)c1=O | - | +
CC(C)(C)c1ccc(S(=O)(=O)NCCC(=O)O)cc1 | - | -
COc1cc(SC)ccc1-c1nc2ccncc2[nH]1 | 59.2 | -
C[C@H]1CN([C@@H](C)CO)C(=O)Cc2cc(NC(=O)Cc3ccccc3)ccc2O[C@H]1CN(C)C(=O)Nc1ccccc1 | - | +
COc1ccc(/C=C/c2cc(O)cc(O[C@@H]3O[C@H](CO)[C@@H](O)[C@H](O)[C@H]3O)c2)cc1 | 64.3 | -
COc1cccc(NC(=O)CNC(=O)c2cccs2)c1 | 51.0 | -
Cc1cc(S(=O)(=O)NCC(=O)O)ccc1F | - | -

High-throughput results as filed in PubChem.
